Laboratory results as given in the supplement of paper PMC10849652.
About 8,800 targets were measured; listed, in parts, are those with a hit and a random draw of the rest. About 0.5% of all pairs of compound and target were hits.

Experiments:
Experiment in all cases: log2 fold change, soluble protein after heating vs DMSO (PISA); higher = thermal stabilisation; K562 lysate, 10 uM; active = over 0.2 and 3.5 SD of the protein, either way, in both replicates (recomputed)
alvocidib = compound: CN1CC[C@H](c2c(O)cc(O)c3c(=O)cc(-c4ccccc4Cl)oc23)[C@H](O)C1 [alvocidib]
How it was run: (§1)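 Log-two fold change in thermal stability relative to solvent controls is reported from duplicates. For each sample, crude K562 extract from dounce-homogenised pellets in PBS pH 7.4 with 1 mM MgCl2, at 1 mg/mL protein, was treated with 10 μM compound for 30 min. Aliquots heated for 3 min across 48°C-58°C were pooled, brought to 0.5% NP-40 at 4°C and cleared at 21,000xg for 90 min. The supernatant was quantified by TMTpro 16plex LC-MS/MS with channel sums equalised.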

Tubastatin A = compound: CN1CCc2c(c3ccccc3n2Cc2ccc(C(=O)NO)cc2)C1 [Tubastatin A]
How it was run: as §1

[1] = compound: CNC(=O)C1=CC=CC=C1NC2=NC(=NC=C2Cl)NC3=C(C=C(C=C3)N4CCOCC4)OC
How it was run: as §1

defactinib = compound: CNC(=O)c1ccc(Nc2ncc(C(F)(F)F)c(NCc3nccnc3N(C)S(C)(=O)=O)n2)cc1 [defactinib]
How it was run: as §1

[2] = compound: CNc1nc(-c2ccc3c(N)n[nH]c3c2)cc(N2C[C@@H](C(=O)NC3CCCCC3)CC[C@H]2C)n1
How it was run: as §1

encorafenib = compound: COC(=O)N[C@@H](C)CNc1nccc(-c2cn(C(C)C)nc2-c2cc(Cl)cc(NS(C)(=O)=O)c2F)n1 [encorafenib]
How it was run: as §1

[3] = compound: COC(=O)[C@H](CCSC)NC(=O)C1=C(C=C(C=C1)NC[C@H](CS)N)C2=CC=CC=C2
How it was run: as §1

alisertib = compound: COc1cc(Nc2ncc3c(n2)-c2ccc(Cl)cc2C(c2c(F)cccc2OC)=NC3)ccc1C(=O)O [alisertib]
How it was run: as §1

[4] = compound: COc1cc2nc(-c3cc(F)ccc3O)nc(N[C@@H]3CNC[C@H]3C(C)(C)O)c2cc1OC
How it was run: as §1

gefitinib = compound: COc1cc2ncnc(Nc3ccc(F)c(Cl)c3)c2cc1OCCCN1CCOCC1 [gefitinib]
How it was run: as §1

lapatinib = compound: CS(=O)(=O)CCNCc1ccc(-c2ccc3ncnc(Nc4ccc(OCc5cccc(F)c5)c(Cl)c4)c3c2)o1 [lapatinib]
How it was run: as §1

pictilisib = compound: CS(=O)(=O)N1CCN(Cc2cc3nc(-c4cccc5[nH]ncc45)nc(N4CCOCC4)c3s2)CC1 [pictilisib]
How it was run: as §1

crizotinib = compound: C[C@@H](Oc1cc(-c2cnn(C3CCNCC3)c2)cnc1N)c1c(Cl)ccc(F)c1Cl [crizotinib]
How it was run: as §1

[5] = compound: C[C@H](C1=CC=C(C=C1)C(=O)NC2=C3C=CNC3=NC=C2)N
How it was run: as §1

duvelisib = compound: C[C@H](Nc1ncnc2nc[nH]c12)c1cc2cccc(Cl)c2c(=O)n1-c1ccccc1 [duvelisib]
How it was run: as §1

gandotinib = compound: Cc1cc(Nc2cc(CN3CCOCC3)c3nc(C)c(Cc4ccc(Cl)cc4F)n3n2)n[nH]1 [gandotinib]
How it was run: as §1

tozasertib = compound: Cc1cc(Nc2cc(N3CCN(C)CC3)nc(Sc3ccc(NC(=O)C4CC4)cc3)n2)n[nH]1 [tozasertib]
How it was run: as §1

doramapimod = compound: Cc1ccc(-n2nc(C(C)(C)C)cc2NC(=O)Nc2ccc(OCCN3CCOCC3)c3ccccc23)cc1 [doramapimod]
How it was run: as §1

bafetinib = compound: Cc1ccc(NC(=O)c2ccc(CN3CC[C@H](N(C)C)C3)c(C(F)(F)F)c2)cc1Nc1nccc(-c2cncnc2)n1 [bafetinib]
How it was run: as §1

[6] = compound: Cc1cccc(CC(=O)N2CCc3c2ccc(-c2cn(C)c4ncnc(N)c24)c3F)n1
How it was run: as §1

Measured: log2 fold change

PDXDC1 (UniProt Q6P996)
Sequence of UniProt Q6P996 (Q6P996 whole entry, looked up): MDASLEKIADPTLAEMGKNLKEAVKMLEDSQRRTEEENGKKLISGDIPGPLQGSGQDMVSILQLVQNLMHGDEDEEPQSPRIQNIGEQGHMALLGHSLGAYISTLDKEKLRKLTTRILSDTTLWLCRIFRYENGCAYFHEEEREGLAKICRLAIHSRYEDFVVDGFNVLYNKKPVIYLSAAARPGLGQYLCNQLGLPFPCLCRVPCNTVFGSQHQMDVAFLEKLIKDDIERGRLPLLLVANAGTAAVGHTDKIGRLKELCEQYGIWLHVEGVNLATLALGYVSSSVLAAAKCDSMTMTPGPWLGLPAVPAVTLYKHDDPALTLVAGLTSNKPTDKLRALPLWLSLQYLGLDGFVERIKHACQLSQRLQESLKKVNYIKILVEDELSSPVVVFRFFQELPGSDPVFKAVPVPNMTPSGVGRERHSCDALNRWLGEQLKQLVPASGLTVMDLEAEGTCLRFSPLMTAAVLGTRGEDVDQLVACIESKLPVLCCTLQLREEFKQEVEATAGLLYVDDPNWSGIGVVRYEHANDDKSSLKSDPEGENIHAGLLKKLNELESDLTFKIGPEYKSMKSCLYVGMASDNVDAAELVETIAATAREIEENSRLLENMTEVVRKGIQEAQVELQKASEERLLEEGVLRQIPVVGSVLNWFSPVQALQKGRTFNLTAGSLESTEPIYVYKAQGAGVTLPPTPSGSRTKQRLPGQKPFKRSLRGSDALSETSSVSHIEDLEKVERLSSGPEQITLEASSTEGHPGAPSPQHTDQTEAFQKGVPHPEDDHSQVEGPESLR
inactive: alvocidib -0.005 | Tubastatin A -0.065 | [1] -0.007 | defactinib 0.034 | [2] 0.088 | encorafenib 0.058 | [3] 0.085 | alisertib 0.049 | [4] -0.006 | gefitinib 0.032 | lapatinib -0.025 | pictilisib -0.019 | crizotinib -0.056 | [5] -0.011 | duvelisib 0.019 | gandotinib 0 | tozasertib 0.01 | doramapimod 0.007 | bafetinib -0.128 | [6] 0.062

PRC1 (UniProt O43663)
Sequence of UniProt O43663 (O43663 whole entry, looked up): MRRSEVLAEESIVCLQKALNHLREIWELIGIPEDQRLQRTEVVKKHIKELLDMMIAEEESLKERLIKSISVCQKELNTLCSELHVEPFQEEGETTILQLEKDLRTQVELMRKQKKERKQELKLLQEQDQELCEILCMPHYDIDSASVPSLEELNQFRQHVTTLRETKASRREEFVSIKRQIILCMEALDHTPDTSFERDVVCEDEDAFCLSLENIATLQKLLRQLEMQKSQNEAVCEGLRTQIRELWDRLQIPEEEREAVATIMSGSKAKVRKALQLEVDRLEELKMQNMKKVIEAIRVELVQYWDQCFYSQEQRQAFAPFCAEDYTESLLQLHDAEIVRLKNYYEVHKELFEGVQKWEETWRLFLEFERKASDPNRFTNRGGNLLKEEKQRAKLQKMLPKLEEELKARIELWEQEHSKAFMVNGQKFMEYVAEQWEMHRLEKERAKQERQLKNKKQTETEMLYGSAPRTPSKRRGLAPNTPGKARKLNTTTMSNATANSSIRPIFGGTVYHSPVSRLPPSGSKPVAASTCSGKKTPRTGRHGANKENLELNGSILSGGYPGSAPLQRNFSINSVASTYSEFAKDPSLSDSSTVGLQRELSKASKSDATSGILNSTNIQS
active: [3] 0.255
inactive: alvocidib 0.002 | Tubastatin A -0.157 | [1] 0.043 | defactinib -0.012 | [2] 0.012 | encorafenib 0.031 | alisertib 0.045 | [4] -0.032 | gefitinib 0.049 | lapatinib -0.014 | pictilisib -0.007 | crizotinib -0.109 | [5] 0.023 | duvelisib 0.059 | gandotinib -0.003 | tozasertib 0.017 | doramapimod 0.004 | bafetinib -0.079 | [6] 0.025

PI4K2B (UniProt Q8TCG2)
inactive: alvocidib -0.263 | Tubastatin A 0.12 | [1] -0.04 | defactinib -0.081 | [2] -0.057 | encorafenib 0.041 | [3] -0.005 | alisertib -0.068 | [4] -0.011 | gefitinib 0.107 | lapatinib 0.009 | pictilisib 0.039 | crizotinib -0.203 | [5] 0.134 | duvelisib 0.143 | gandotinib 0.041 | tozasertib 0.019 | doramapimod -0.026 | bafetinib -0.017 | [6] 0.003

POC5 (UniProt Q8NA72)
Sequence of UniProt Q8NA72 (Q8NA72 whole entry, looked up): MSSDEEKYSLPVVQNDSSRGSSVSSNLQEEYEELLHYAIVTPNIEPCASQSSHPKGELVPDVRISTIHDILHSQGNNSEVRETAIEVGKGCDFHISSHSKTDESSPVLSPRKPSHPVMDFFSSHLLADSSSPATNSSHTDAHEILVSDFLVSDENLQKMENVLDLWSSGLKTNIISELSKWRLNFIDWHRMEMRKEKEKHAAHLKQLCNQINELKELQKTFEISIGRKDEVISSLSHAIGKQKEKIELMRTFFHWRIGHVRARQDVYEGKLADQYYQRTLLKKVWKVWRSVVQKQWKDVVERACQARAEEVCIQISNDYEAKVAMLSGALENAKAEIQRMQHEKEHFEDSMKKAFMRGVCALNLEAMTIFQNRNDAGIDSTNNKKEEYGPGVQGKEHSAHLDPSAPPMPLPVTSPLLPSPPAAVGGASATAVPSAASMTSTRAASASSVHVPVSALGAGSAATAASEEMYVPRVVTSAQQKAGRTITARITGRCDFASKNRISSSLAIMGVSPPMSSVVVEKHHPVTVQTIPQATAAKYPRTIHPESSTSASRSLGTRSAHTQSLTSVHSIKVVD
inactive: alvocidib -0.048 | Tubastatin A -0.046 | [1] 0.054 | defactinib 0.154 | [2] 0.06 | encorafenib 0 | [3] -0.048 | alisertib -0.018 | [4] -0.009 | gefitinib 0.042 | lapatinib -0.133 | pictilisib -0.12 | crizotinib 0.02 | [5] 0.022 | duvelisib -0.041 | gandotinib 0.107 | tozasertib -0.086 | doramapimod -0.023 | bafetinib 0.051 | [6] 0.031

PPFIA2 (UniProt O75334)
active: [5] -0.244
inactive: alvocidib -0.107 | Tubastatin A 0.021 | [1] 0.022 | defactinib -0.011 | [2] -0.026 | encorafenib -0.082 | [3] -0.029 | alisertib -0.007 | [4] 0.012 | gefitinib 0.057 | lapatinib -0.014 | pictilisib 0.031 | crizotinib -0.212 | duvelisib 0.001 | gandotinib 0.139 | tozasertib -0.028 | doramapimod 0.023 | bafetinib 0.019 | [6] 0.147

PYCR2 (UniProt Q96C36)
Sequence of UniProt Q96C36 (Q96C36 whole entry, looked up): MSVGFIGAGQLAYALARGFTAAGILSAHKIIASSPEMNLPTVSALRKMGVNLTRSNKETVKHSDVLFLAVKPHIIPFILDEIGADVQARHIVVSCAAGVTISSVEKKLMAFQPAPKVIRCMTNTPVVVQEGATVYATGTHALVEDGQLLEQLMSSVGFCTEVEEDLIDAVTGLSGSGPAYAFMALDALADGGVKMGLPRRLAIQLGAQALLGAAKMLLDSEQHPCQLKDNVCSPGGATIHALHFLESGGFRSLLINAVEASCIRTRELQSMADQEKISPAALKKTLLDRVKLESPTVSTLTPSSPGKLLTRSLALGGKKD
inactive: alvocidib -0.052 | Tubastatin A 0.041 | [1] 0.004 | defactinib 0.001 | [2] 0.011 | encorafenib -0.005 | [3] -0.038 | alisertib 0.013 | [4] -0.001 | gefitinib -0.005 | lapatinib -0.029 | pictilisib -0.021 | crizotinib 0.026 | [5] 0.021 | duvelisib -0.004 | gandotinib 0.01 | tozasertib 0.001 | doramapimod -0.012 | bafetinib 0.034 | [6] -0.01

PLXNB2 (UniProt O15031)
inactive: alvocidib 0 | Tubastatin A 0.015 | [1] 0.009 | defactinib 0.002 | [2] 0.027 | encorafenib 0.004 | [3] -0.107 | alisertib 0.017 | [4] 0.054 | gefitinib 0.016 | lapatinib -0.033 | pictilisib -0.068 | crizotinib -0.014 | [5] -0.019 | duvelisib 0.031 | gandotinib -0.046 | tozasertib 0.027 | doramapimod -0.044 | bafetinib -0.004 | [6] 0.031

PDS5A (UniProt Q29RF7)
Sequence of UniProt Q29RF7 (Q29RF7 whole entry, looked up): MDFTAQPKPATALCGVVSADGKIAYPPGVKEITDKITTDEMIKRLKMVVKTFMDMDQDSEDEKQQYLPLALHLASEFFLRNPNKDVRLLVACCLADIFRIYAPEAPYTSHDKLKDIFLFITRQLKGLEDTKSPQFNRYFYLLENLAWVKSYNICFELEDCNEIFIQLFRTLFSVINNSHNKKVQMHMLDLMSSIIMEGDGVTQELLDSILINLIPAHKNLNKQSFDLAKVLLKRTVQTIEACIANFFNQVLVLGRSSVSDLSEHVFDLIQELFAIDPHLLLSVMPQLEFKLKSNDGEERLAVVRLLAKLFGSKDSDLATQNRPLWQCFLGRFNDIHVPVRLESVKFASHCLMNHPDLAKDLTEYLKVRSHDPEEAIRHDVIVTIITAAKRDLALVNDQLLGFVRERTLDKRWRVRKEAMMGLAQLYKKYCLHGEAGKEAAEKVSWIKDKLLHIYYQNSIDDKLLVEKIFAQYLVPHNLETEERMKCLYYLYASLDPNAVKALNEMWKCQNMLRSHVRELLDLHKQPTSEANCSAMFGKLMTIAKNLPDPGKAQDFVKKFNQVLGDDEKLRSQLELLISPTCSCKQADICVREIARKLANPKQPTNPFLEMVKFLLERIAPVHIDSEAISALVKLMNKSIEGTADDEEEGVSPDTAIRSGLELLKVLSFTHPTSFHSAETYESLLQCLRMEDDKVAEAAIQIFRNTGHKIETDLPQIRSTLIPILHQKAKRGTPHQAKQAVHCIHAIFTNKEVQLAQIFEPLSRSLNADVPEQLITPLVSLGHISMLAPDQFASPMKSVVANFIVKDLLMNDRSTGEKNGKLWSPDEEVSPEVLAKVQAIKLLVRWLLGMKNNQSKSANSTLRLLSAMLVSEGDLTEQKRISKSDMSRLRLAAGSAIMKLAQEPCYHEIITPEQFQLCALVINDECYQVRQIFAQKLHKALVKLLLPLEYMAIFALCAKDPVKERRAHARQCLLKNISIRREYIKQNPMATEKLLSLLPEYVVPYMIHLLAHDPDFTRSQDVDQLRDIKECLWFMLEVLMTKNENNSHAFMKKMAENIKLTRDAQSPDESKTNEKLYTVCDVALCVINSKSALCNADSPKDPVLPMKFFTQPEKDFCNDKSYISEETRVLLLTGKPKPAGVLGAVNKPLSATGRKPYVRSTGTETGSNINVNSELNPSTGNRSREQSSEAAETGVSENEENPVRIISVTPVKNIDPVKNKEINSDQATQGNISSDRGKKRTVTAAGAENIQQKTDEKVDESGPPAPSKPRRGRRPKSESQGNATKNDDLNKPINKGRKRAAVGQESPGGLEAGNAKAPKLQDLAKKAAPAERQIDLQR
inactive: alvocidib 0.023 | Tubastatin A -0.21 | [1] 0.016 | defactinib 0.016 | [2] -0.054 | encorafenib 0.048 | [3] -0.003 | alisertib 0.014 | [4] 0 | gefitinib -0.005 | lapatinib -0.024 | pictilisib -0.053 | crizotinib -0.123 | [5] -0.09 | duvelisib 0.023 | gandotinib -0.127 | tozasertib 0.008 | doramapimod 0.006 | bafetinib -0.075 | [6] 0.125

PWP2 (UniProt Q15269)
inactive: alvocidib -0.014 | Tubastatin A -0.073 | [1] 0.027 | defactinib 0.042 | [2] 0.061 | encorafenib 0.035 | [3] -0.033 | alisertib 0.004 | [4] -0.007 | gefitinib -0.057 | lapatinib -0.017 | pictilisib -0.012 | crizotinib 0.001 | [5] -0.016 | duvelisib 0.005 | gandotinib -0.075 | tozasertib -0.013 | doramapimod -0.017 | bafetinib -0.023 | [6] 0.029

PHKA2 (UniProt P46019)
Sequence of UniProt P46019 (P46019 whole entry, looked up): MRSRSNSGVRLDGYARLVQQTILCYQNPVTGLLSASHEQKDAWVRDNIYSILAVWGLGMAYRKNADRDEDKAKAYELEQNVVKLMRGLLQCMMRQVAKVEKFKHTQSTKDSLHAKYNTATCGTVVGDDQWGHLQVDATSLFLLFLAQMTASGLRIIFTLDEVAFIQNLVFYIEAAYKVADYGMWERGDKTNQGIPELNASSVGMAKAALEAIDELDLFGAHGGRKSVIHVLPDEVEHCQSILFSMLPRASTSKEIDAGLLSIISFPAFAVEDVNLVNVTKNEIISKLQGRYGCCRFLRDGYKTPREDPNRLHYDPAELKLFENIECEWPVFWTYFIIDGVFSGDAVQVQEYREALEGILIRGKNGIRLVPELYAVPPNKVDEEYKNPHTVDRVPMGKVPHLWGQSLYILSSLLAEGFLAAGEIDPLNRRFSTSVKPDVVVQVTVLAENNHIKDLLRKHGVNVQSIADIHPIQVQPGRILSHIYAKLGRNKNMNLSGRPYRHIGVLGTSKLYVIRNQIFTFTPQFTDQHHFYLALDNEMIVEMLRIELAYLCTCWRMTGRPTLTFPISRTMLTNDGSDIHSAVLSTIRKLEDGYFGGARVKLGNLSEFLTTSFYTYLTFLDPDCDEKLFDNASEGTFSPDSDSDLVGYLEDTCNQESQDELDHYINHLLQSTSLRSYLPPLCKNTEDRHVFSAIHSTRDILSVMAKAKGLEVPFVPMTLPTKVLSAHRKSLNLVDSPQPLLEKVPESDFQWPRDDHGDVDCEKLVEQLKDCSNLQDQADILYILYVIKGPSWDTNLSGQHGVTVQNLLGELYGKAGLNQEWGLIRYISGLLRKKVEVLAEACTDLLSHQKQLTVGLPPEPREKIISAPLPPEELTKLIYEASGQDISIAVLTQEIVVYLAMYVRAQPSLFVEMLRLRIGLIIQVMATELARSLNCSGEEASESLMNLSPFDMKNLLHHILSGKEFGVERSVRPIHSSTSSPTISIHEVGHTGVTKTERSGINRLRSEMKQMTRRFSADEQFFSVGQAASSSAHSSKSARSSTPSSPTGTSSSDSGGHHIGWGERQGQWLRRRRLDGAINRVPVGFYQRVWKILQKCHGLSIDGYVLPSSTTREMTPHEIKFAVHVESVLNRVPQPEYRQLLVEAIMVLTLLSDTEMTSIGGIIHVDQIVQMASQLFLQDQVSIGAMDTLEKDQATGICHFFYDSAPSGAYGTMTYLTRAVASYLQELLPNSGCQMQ
active: [1] 0.265
inactive: alvocidib 0.064 | Tubastatin A -0.084 | defactinib -0.027 | [2] 0.032 | encorafenib -0.008 | [3] 0.018 | alisertib -0.008 | [4] 0.06 | gefitinib -0.03 | lapatinib -0.085 | pictilisib -0.042 | crizotinib 0.048 | [5] 0.022 | duvelisib -0.01 | gandotinib -0.035 | tozasertib -0.015 | doramapimod 0.013 | bafetinib -0.109 | [6] -0.012

PRKACA (UniProt P17612)
inactive: alvocidib -0.118 | Tubastatin A 0.008 | [1] 0.034 | defactinib 0.177 | [2] 0.082 | encorafenib -0.052 | [3] -0.059 | alisertib 0.027 | gefitinib -0.01 | lapatinib -0.008 | pictilisib -0.012 | crizotinib 0.022 | [5] -0.159 | duvelisib -0.059 | gandotinib 0.115 | tozasertib -0.12 | doramapimod -0.113 | bafetinib -0.073 | [6] 0.151
active: [4] 0.558

PIP4P2 (UniProt Q8N4L2)
inactive: alvocidib -0.03 | Tubastatin A 0.038 | [1] -0.021 | defactinib -0.009 | [2] 0.062 | encorafenib 0 | [3] -0.12 | alisertib 0.006 | [4] 0.052 | gefitinib 0.111 | lapatinib 0.021 | pictilisib -0.019 | crizotinib 0.021 | [5] 0.053 | duvelisib 0.027 | gandotinib -0.021 | tozasertib 0.061 | doramapimod 0.033 | bafetinib -0.09 | [6] -0.009

PCIF1 (UniProt Q9H4Z3)
active: [5] -0.239
inactive: alvocidib 0.038 | Tubastatin A 0.006 | [1] -0.024 | defactinib 0.051 | [2] 0.02 | encorafenib 0.017 | [3] 0.02 | alisertib 0.04 | [4] 0.01 | gefitinib -0.051 | lapatinib -0.059 | pictilisib -0.016 | crizotinib -0.001 | duvelisib 0.216 | gandotinib 0.074 | tozasertib -0.003 | doramapimod 0.017 | bafetinib -0.059 | [6] 0.09

PUS1 (UniProt Q9Y606)
inactive: alvocidib -0.002 | Tubastatin A -0.049 | [1] -0.008 | defactinib 0.002 | [2] -0.029 | encorafenib 0 | [3] 0.086 | alisertib 0.005 | [4] 0.014 | gefitinib -0.019 | lapatinib -0.042 | pictilisib -0.058 | crizotinib -0.062 | [5] -0.006 | duvelisib 0.008 | gandotinib -0.033 | tozasertib 0.012 | doramapimod 0.006 | bafetinib -0.047 | [6] 0.027

PRIM2 (UniProt P49643)
inactive: alvocidib -0.008 | Tubastatin A -0.138 | [1] 0.033 | defactinib -0.01 | [2] 0.009 | encorafenib -0.002 | [3] 0.035 | alisertib -0.017 | [4] -0.009 | gefitinib 0.01 | lapatinib 0.045 | pictilisib -0.025 | crizotinib -0.017 | [5] 0.007 | duvelisib -0.002 | gandotinib -0.056 | tozasertib -0.04 | doramapimod 0.028 | bafetinib -0.1 | [6] 0.004

PRKCSH (UniProt P14314)
inactive: alvocidib 0.009 | Tubastatin A 0.039 | [1] -0.001 | defactinib -0.014 | [2] -0.035 | encorafenib -0.003 | [3] -0.036 | alisertib -0.006 | [4] 0.024 | gefitinib 0.024 | lapatinib -0.004 | pictilisib -0.004 | crizotinib 0.062 | [5] 0.046 | duvelisib 0.022 | gandotinib -0.023 | tozasertib 0.02 | doramapimod -0.042 | bafetinib 0.05 | [6] -0.088
